Data from PubChem BioAssay AID570 (The Scripps Research Institute Molecular Screening Center, 2006).
Hit rate of the full screen: of about 65,000 compounds, about 45 (0.07%) were called active. This is one part of a sample in which actives are shown more often than they occur.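 How the source made its calls: active means inhibition above the mean of compound-free control plate wells plus 3 SD (cut at about 14% in these data); inactive means the rest.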

What follows are compounds tested against Collagenase 3 (Homo sapiens) (UniProt P45452) (assay: human MMP13 inhibitors, primary screen, biochemical, FRET peptide cleavage (AID 570;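 further: 0% = DMSO wells and 100% = wells with reference MMP-13 inhibitor after basal subtraction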)). Conditions: MMP-13 fTHP FRET cleavage, Mca fluorescence; at 4 µM; stronger effect = higher value.

inhibition, inactive:
COCCCNC(=O)C1CC(=O)N(c2ccc(C)cc2)C1 (centres undefined) -1.3%, COC(=O)c1ccc(CSc2nc3ccccc3c(=O)n2-c2cccc(OC)c2)o1 -1.5%, COc1cc2ccccc2cc1C(=O)Nc1ccc(S(=O)(=O)Nc2cc(C)on2)cc1 -1.9%, Nc1nonc1-c1noc(-c2ccc(Br)o2)n1 -4.4%, CC(C)(C)n1nnnc1C(c1cccs1)N(Cc1cccnc1)CC1CCCO1 (centres undefined) -3.9%, Cc1cc(C(F)(F)F)n2ncc(-c3ccccc3)c2n1 3.8%, CCOC(=O)N1CCN(C(=O)C2CCN(S(C)(=O)=O)CC2)CC1 -0.8%, C=CCNC(=O)c1cc(-c2ccccc2O)on1 6%, CC(C)c1ccc(-c2nn[nH]n2)cc1 0.3%, C=CCOc1ccc(C2/C(=C(\O)c3c(C)[nH]c(C(=O)OC)c3C)C(=O)C(=O)N2CCN(C)C)cc1 (centres undefined) 2.9%, O=C(Nc1ccc(Cl)cn1)c1cnn2cccnc12 -1.1%, Cc1ccc(S(=O)(=O)NCC(=O)OCC(=O)N2CCc3ccccc32)cc1 -2.9%, Cc1ccc(Cc2cncc(O)c2)cc1S(=O)(=O)O 1.3%, CCCCCCC(=O)N(O)C1CC(=O)N(c2ccccc2)C1=O (centres undefined) 1%, COc1ccc(C2C(C(=O)N3CCN(c4ccc(OC)cc4)CC3)c3ccccc3C(=O)N2C)cc1 (centres undefined) 2.8%, COc1ccc(CNC2CCCCC2)cc1 5.3%, O=C(C(NS(=O)(=O)c1cccc2nsnc12)c1ccccc1)N1CCN(c2ccccn2)CC1 (centres undefined) 7.2%, Cc1nonc1OCCn1nnnc1N -19.6%, O=C(O)C1CCN(S(=O)(=O)N2CCOCC2)CC1 -0.5%, CC12CN3CC(C)(CN(C1)C3c1ccc(Cl)cc1Cl)C2=O (centres undefined) 6.8%, CCOC(=O)c1cc2occc2n1CC(=O)NC1CCC(C)CC1 (centres undefined) 4.9%, CCn1cc(C(=O)N2CC=C(c3ccccc3)CC2)c(=O)c2ccc(C)nc21 0.8%, COc1cccc(NC(=O)C(C)Oc2ccccc2)c1 (centres undefined) 2.2%, O=C(NCCN1C(=O)C2C3C=CC(C3)C2C1=O)Nc1ccccn1 (centres undefined) 7.3%, O=C(CSc1n[nH]c(-c2cccnc2)n1)Nc1ccnc2ccccc12 -1.2%, COc1ccc2c(c1)OC(O)(C(F)(F)C(F)F)CC2=O (centres undefined) 4.3%, O=C(O)CCSc1nnc(-c2ccccc2)n1-c1ccccc1 -3.8%, COc1ccccc1N1CCN(C(=O)c2cn(-c3ccccc3)nc2-c2cccnc2)CC1 -5.4%, Cn1c(=O)n(CCc2ccccc2)c(=O)c2c1nc1n2CCCN1c1ccccc1 -0.2%, COc1ccc(-c2nnn(Cc3nc(N)nc(N4CCCCC4)n3)n2)cc1 7.6%, Cc1oc(-c2cccc(Cl)c2)[n+]([O-])c1C -6.2%, Cc1cc(C)c(C#N)c(SCc2ccc3c(c2)OCO3)n1 3.3%, Cc1cccc(-n2c(Cc3cc(=O)[nH]c(=O)[nH]3)nnc2SC(C)C)c1 2.4%, CCC(C)(C)NC(=O)C(c1cccn1C)N(Cc1ccc(C)cc1)C(=O)Cn1nnc2ccccc21 (centres undefined) 2.1%, C=CCn1cnc2scc(-c3ccccc3)c2c1=O 0.5%, O=c1nc2s/c(=C\c3ccco3)c(=O)n2nc1Cc1ccccc1 0.1%, CC1CCCC(NC(=O)CN2CCN(Cc3ccc(Cl)cc3)C2=O)C1C (centres undefined) -0.6%, O=C(Cn1c(-c2cncs2)nc2ccccc21)NC1CCCC1 -3.3%, O=C(CN(CC1CCCO1)C(=O)CNS(=O)(=O)c1ccccc1)NCc1ccccc1 (centres undefined) -0.3%, COc1ccc(OC)c(NC(=O)CCN2CCC(C)CC2)c1 3.7%, O=C1Nc2c(Br)cc(Br)cc2C1(O)N1CCOCC1 (centres undefined) -2.4%, CCn1c(SCC(=O)c2ccc(Cl)s2)nnc1-c1cccs1 -2.1%, c1nc(COc2nsnc2N2CCOCC2)cs1 2.5%, CN(Cc1ccccc1)Cc1ccccc1F 0.3%, CC(C)(C)c1csc(NC2=NS(=O)(=O)c3ccccc32)n1 0.2%, CCOc1ccc(OCC)c(NC(=O)CN(C)S(=O)(=O)c2cccc3nsnc23)c1 -2.8%, CCC(=O)Nc1ccc2c(c1)nc(CCN1CCN(C)CC1)n2C -0.5%, COc1ccccc1NC(=O)CSc1nnc(-c2ccoc2C)n1CCc1ccccc1 -3.7%, CCCn1c(SCC(=O)N2CCc3ccccc32)nnc1-c1ccncc1 -0.9%, CC(C)OC(=O)c1cc(NC(=O)C2C3CCC(O3)C2C(=O)O)cc(C(=O)OC(C)C)c1 (centres undefined) -25.2%, CC1CCN(C(=O)Cn2cc(C(=O)c3ccco3)c3ccccc32)CC1 -1.8%, COc1ccc(S(=O)(=O)N2CCCCC2)cc1Br 3.3%, O=c1[nH]c(=O)n(Cc2ccco2)c2c1C(C(F)(F)F)(C(F)(F)F)N=C(c1ccco1)N2 -3.7%, CCCOC(=O)c1[nH]c2c(c1C)C(=O)CC(c1cc(OC)c(OC)c(OC)c1)C2 (centres undefined) 0.2%, O=C(CSc1nnc(-c2c[nH]c3ccccc23)n1-c1ccc(F)cc1)NCc1ccco1 6.1%, CCOc1ccc(C(=O)Nc2ccncc2)cc1 3.1%, CCOC(=O)N1CCN(C(=O)CNC(=O)Cc2ccc(Cl)cc2)CC1 -1.6%, Cc1ccsc1-c1nc(CSCC(=O)NCCN2CCCC2)c(C)o1 -72.5%, O=C(Nc1cccc(C(=O)N2CCCC2)c1)c1ccccc1 -0.2%, CCOC(=O)CSc1nnc(CNc2ccc(F)cc2)o1 -2.2%, Cc1cccc(NC(=O)CN2CCCN(S(=O)(=O)c3ccc(Br)s3)CC2)c1 -0.8%, COc1ccc(-n2nnc3c(=O)n(CC(=O)OCc4ccccc4)cnc32)cc1 1.8%, CC(=O)NC(C)(C)C1CC=C(C)/C(=N\O)C1 (centres undefined) 4.1%, O=C(NCCN1CCOCC1)[C@H](Cc1ccccc1)N1C(=O)c2ccccc2C1=O 0.6%, CCOC(=O)CSc1nnc(CNC(=O)c2cccs2)n1-c1cc(OC)ccc1OC -0.5%, CCN1CCN(Cc2c(O)ccc3c(=O)c(-c4ccc(OC)c(OC)c4)c(C(F)(F)F)oc23)CC1 4.7%, CCOC(=O)N1CCC(NC(=O)Cn2cc3c(n2)CCCCC3)CC1 3%, Cc1ccc(NC(=O)Cn2nc(C)c3ccccc3c2=O)c(C)c1 0.6%, O=C(COc1ccccc1)N1CCc2ccccc2C1 1.4%, COc1ccccc1OCCC(=O)OCC(=O)NC(=O)NC(C)(C)C 3.7%, COc1ccccc1N(C(=O)Cn1nnc2ccccc21)C(C(=O)NCc1ccco1)c1ccc(C)o1 (centres undefined) 7.4%, CCOC(=O)C1(c2ccccc2)NC(c2ccc(N(C)C)cc2)C2C(=O)N(C)C(=O)C21 (centres undefined) -4.8%, COc1ccccc1CNC(=O)C1CCCN(S(=O)(=O)c2cccc3cccnc23)C1 (centres undefined) 2.1%, CN(C)CCOC(=O)C(c1ccccc1)C1(O)CCCC1 (centres undefined) 3.8%, N#CC(C(=O)c1ccc(S(=O)(=O)N2CCCCCC2)cc1)c1nc2ccccc2[nH]1 (centres undefined) -11.8%, CCCC(C(=O)N1CCOCC1)N1C(=O)C2C3C=CC(C3)C2C1=O (centres undefined) 4.6%, CCC(C)Sc1nnc(-c2c[nH]c3ccccc23)n1CCOC (centres undefined) 6.4%, CCC(=O)Nc1cccc(NC(=O)c2cccnc2)c1 -1.1%, Cc1cc(Nc2cccc(C)c2C)n2ncnc2n1 6.6%, CCN1C(=O)/C(=C\N2CCN(c3ccccc3)CC2)SC1=S 3.4%, COc1ccc(CN2CN(C(C)C)CSC2=S)cc1 1%, COC(CCN(C)C)(c1ccccc1)c1ccccc1 -0.2%, Cc1ccc(S(=O)(=O)Cn2nnnc2CN2CCN(Cc3ccc4c(c3)OCO4)CC2)cc1 -3.7%, COC(=O)c1c(-c2ccc(C)cc2)csc1N -8.5%, O=C(CN1CCN(c2ncc(C(F)(F)F)cc2Cl)CC1)Nc1ccc2c(c1)OCO2 2.7%, Cc1cccc(N2CCN(S(=O)(=O)c3ccc4c(c3)c(=O)n(C)c(=O)n4C)CC2C)c1 (centres undefined) 4.1%, COc1ccc(O)c(C(=O)c2cnc3onc(C(C)C)c3c2)c1 8.5%, CCn1c(COc2ccccc2)nnc1SCC(=O)Nc1ccc2c(c1)OCCO2 0.5%, O=C(CN1C2CCC1CC(NC(=O)C1CC1)C2)NCc1ccccc1 (centres undefined) -1.1%, CC(C)N1C(=O)C2C(C(=O)NC3CCCCC3)C3C=CC2(O3)C1C(=O)NC1CCCC1 (centres undefined) -2.8%, FC(F)(F)c1cc(-c2cccs2)nc(NCc2ccco2)n1 -3.9%, CC(C)(C)c1cc(CN2CCN(CCC#N)CC2)cc(C(C)(C)C)c1O -0.2%, COc1ccccc1N(CC(=O)N1CCCCC1)S(=O)(=O)c1ccccc1 2.1%, CCOC(=O)CNC(=O)CSc1nnc(-c2cccc(OC)c2)n1CC 3.6%, NC(CSC12CC3CC(CC(C3)C1)C2)C(=O)O (centres undefined) 2.6%, Cc1noc(C)c1S(=O)(=O)N1CCCC(C(=O)Nc2nccs2)C1 (centres undefined) 6.5%, CC1(C)Oc2ccc3ccc(=O)oc3c2/C(=C/NCCO)C1=O 2.5%, CSCCC(NC(N)=O)C(=O)N(C)CC(=O)Nc1ccc(C)cc1 (centres undefined) -2.4%, CCC1CCCCN1C(=O)Nc1cccc(NC(=O)N2CCCCC2CC)c1 (centres undefined) -2.3%
